Measured values reported in PubChem BioAssay (EPA / NIEHS).
Results filed as inconclusive are left out. The source made the active and inactive calls. The calls were made as follows, unless noted: active = hit-call score of the fitted dose curve at least 0.9, where 1 is the maximum; inactive = score below 0.9.

Legend:
[1] = ATG_DR4_LXR_CIS: Attagene CIS-FACTORIAL HepG2 Assay for human Liver X Receptor (LXR), DR4 submotif (AID 2282929); conditions: HepG2 Attagene DR4 cis-reporter, mRNA transcription; actives raise or lower the signal
Summary of the method: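 Endogenous factor activity at a DR4 cis-element is read as reporter mRNA in transiently transfected HepG2 cells. Exposure lasts 24 h; transcripts are amplified, fluorescently labelled and sized by capillary electrophoresis, with DMSO as baseline.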

[2] = molecular target: Hepatocyte nuclear factor 3-beta (Homo sapiens) (UniProt Q9Y261); assay: ATG_FoxA2_CIS: Attagene CIS-FACTORIAL HepG2 Assay for human Forkhead box A2 (FOXA2) (AID 2282942); conditions: HepG2 cis-reporter transcription factor activity, 24 h; actives raise or lower the signal
Sequence of Hepatocyte nuclear factor 3-beta (Homo sapiens) (Q9Y261 whole entry, looked up): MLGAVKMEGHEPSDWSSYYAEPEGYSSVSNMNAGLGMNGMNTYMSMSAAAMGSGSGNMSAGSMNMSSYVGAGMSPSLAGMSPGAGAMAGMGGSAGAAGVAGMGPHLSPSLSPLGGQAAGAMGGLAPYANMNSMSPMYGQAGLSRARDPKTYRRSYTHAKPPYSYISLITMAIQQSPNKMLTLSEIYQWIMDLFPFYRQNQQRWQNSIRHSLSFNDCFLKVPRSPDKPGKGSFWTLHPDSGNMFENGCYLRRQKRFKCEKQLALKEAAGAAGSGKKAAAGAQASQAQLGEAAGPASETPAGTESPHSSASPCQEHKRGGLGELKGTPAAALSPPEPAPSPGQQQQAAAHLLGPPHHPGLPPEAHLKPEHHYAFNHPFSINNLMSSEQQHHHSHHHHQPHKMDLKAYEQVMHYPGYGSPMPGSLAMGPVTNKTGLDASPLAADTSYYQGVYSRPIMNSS
Summary of the method: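 Cells: HepG2, transient multiplex reporter transfection. Exposure 24 h. Detection: reporter-specific RT-PCR, fluorescent labelling, restriction digest, capillary electrophoresis. Analysis: bidirectional curve fit, DMSO as negative control.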

[3] = molecular target: Hypoxia-inducible factor 1-alpha (Homo sapiens) (UniProt Q16665); assay: ATG_HIF1a_CIS: Attagene CIS-FACTORIAL HepG2 Assay for human Hypoxia Inducible Factor 1 (HIF1A) (AID 2282951); conditions: HepG2 Attagene cis-factorial HIF1a reporter transcription; actives raise or lower the signal
Sequence of Hypoxia-inducible factor 1-alpha (Homo sapiens) (Q16665 whole entry, looked up): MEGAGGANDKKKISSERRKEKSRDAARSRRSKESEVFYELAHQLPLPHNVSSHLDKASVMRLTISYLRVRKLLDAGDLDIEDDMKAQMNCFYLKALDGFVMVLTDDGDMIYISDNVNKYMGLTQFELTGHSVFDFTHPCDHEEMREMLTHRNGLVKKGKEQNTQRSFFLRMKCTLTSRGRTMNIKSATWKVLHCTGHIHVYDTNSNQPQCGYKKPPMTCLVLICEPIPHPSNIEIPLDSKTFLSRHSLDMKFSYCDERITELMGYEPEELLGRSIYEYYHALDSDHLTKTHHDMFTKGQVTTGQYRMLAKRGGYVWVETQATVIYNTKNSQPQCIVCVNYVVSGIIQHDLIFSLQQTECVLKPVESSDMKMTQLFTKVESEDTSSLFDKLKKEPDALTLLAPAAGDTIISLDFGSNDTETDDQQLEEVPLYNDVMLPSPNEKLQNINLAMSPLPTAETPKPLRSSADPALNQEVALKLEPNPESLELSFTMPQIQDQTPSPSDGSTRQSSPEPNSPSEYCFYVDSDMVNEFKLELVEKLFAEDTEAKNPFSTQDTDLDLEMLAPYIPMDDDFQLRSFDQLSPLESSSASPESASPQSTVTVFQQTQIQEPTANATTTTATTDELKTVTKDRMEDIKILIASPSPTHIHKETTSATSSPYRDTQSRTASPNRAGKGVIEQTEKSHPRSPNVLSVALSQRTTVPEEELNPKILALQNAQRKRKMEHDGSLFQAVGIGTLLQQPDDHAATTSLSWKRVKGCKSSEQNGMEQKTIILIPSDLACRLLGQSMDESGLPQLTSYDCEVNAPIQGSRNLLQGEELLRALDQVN
Summary of the method: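 HepG2, transient cis-reporter library, 24 h dosing. RNA → RT (oligo dT) → PCR → 6-FAM primer extension → HpaI → CE. Bidirectional curve fit vs DMSO.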

[4] = molecular target: Heat shock factor protein 1 (Homo sapiens) (UniProt Q00613); assay: ATG_HSE_CIS: Attagene CIS-FACTORIAL HepG2 Assay for human Heat Shock Transcription Factor 1 (HSE) (AID 2282953); conditions: HepG2 HSE cis-reporter, Attagene RNA transcription; actives raise or lower the signal
Sequence of Heat shock factor protein 1 (Homo sapiens) (Q00613 whole entry, looked up): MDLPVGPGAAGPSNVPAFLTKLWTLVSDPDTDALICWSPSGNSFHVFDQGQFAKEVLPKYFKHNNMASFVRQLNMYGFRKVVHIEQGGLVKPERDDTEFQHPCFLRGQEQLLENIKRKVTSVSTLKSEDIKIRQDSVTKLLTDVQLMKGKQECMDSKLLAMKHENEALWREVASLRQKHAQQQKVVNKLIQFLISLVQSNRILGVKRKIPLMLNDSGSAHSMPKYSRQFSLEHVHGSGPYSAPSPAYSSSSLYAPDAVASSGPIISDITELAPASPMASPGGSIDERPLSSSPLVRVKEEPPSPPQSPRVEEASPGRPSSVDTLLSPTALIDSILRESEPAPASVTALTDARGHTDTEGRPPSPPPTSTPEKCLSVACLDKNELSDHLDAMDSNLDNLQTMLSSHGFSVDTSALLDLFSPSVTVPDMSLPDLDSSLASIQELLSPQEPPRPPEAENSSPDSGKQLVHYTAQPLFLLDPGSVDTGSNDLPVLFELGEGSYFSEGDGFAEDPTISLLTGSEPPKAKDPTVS
Summary of the method: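 After a 24 h incubation with test chemical, transfected HepG2 cells were harvested for RNA; reporter transcripts were measured by RT-PCR and capillary electrophoresis. Values reflect gain or loss of signal relative to DMSO.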

[5] = ATG_RORE_CIS: Attagene CIS-FACTORIAL HepG2 Assay for human RAR-related Orphan Receptor Element (RORE) (AID 2282959); conditions: HepG2 Attagene cis-factorial RORE reporter, mRNA; actives raise or lower the signal
Summary of the method: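 Multiplexed reporter assay measuring mRNA induction from a cis promoter element in transiently transfected HepG2 cells after 24 h treatment. Detection via RT-PCR and capillary electrophoresis fluorescence; DMSO serves as baseline.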

[6] = molecular target: Signal transducer and activator of transcription 3 (Homo sapiens) (UniProt P40763); assay: ATG_STAT3_CIS: Attagene CIS-FACTORIAL HepG2 Assay for human Signal Transducer and Activator of Transcription 3 (STAT3) (AID 2282963); conditions: HepG2, Attagene cis-factorial STAT3 reporter transcription; actives raise or lower the signal
Sequence of Signal transducer and activator of transcription 3 (Homo sapiens) (P40763 whole entry, looked up, the tested form may be a part): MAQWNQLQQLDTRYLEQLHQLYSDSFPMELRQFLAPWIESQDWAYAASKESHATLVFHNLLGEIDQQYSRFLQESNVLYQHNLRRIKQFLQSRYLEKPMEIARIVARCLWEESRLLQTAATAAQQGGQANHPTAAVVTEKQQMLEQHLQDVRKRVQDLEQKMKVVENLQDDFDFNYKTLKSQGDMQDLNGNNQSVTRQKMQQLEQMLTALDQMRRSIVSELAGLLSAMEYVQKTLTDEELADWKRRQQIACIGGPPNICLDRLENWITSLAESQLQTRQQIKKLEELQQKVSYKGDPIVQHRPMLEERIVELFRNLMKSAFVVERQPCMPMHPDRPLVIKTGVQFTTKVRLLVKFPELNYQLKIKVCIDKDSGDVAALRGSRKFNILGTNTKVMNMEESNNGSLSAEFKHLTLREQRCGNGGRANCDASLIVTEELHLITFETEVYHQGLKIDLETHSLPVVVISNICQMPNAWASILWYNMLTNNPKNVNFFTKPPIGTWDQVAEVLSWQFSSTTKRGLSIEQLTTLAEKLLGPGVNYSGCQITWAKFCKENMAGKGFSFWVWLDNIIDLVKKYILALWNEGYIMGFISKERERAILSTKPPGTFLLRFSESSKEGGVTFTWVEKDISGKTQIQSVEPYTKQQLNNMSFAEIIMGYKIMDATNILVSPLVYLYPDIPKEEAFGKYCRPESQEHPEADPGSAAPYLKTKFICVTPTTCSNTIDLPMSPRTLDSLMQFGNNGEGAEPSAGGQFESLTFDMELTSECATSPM
Summary of the method: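 Fluorescence intensity of 6-FAM-labelled reporter fragments, separated by capillary electrophoresis after RT-PCR, gave the signal. Cells were HepG2 transfected with cis-element reporter units and treated 24 h; fitting was bidirectional relative to DMSO.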

[7] = ATG_TCF_b_cat_CIS: Attagene CIS-FACTORIAL HepG2 Assay for human T-Cell-Factor with beta-catenin (TCF/b-cat) (AID 2282965); conditions: HepG2 TCF/beta-catenin cis-reporter transcription, actives raise or lower the signal
Summary of the method: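 HepG2 cells transiently transfected with cis-promoter-driven multiplexed reporter units; reporter mRNA measured 24 h after dosing by RT-PCR, FAM labelling, HpaI digestion and capillary electrophoresis. Bidirectional fitting relative to DMSO baseline.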

[8] = ATG_TAL_CIS: Attagene CIS-FACTORIAL HepG2 Assay for human TAL Basal Promoter (AID 2282966); conditions: HepG2 Attagene cis-factorial TAL promoter reporter; actives raise or lower the signal;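 also: background control endpoint measuring basal TAL promoter reporter mRNA not a specific factor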
Summary of the method: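 Background-control endpoint: basal TAL promoter reporter transcripts in transiently transfected HepG2, measured 24 h after dosing. Read-out by RT-PCR with fluorescent primer extension and capillary electrophoresis; gain or loss of signal fitted relative to DMSO.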

[9] = ATG_TGFb_CIS: Attagene CIS-FACTORIAL HepG2 Assay for human Transforming Growth Factor (TGF) (AID 2282967); conditions: HepG2 Attagene CIS TGFb reporter, mRNA transcription; actives raise or lower the signal
Summary of the method: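 Transcript-level reporter readout: HepG2 transfectants, 24 h exposure, RNA to cDNA, reporter-specific PCR, fluorescent primer extension, capillary sizing against ROX standards. Gain- or loss-of-signal relative to DMSO.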

[10] = ATG_VDRE_CIS: Attagene CIS-FACTORIAL HepG2 Assay for human Vitamin D Receptor Element (VDRE) (AID 2282968); conditions: HepG2 VDRE cis-reporter transcription, actives raise or lower the signal
Summary of the method: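 Compounds were applied for 24 h to HepG2 cells transfected with promoter-regulated reporter units. Total RNA was reverse-transcribed, and reporter amplicons were fluorescently labelled and sized by capillary electrophoresis.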

[11] = molecular target: X-box-binding protein 1 (Homo sapiens) (UniProt P17861); assay: ATG_Xbp1_CIS: Attagene CIS-FACTORIAL HepG2 Assay for human X-box Binding Protein 1 (XBP1) (AID 2282972); conditions: HepG2 XBP1 cis-element reporter, Attagene multiplex; actives raise or lower the signal
Sequence of X-box-binding protein 1 (Homo sapiens) (P17861 whole entry, looked up): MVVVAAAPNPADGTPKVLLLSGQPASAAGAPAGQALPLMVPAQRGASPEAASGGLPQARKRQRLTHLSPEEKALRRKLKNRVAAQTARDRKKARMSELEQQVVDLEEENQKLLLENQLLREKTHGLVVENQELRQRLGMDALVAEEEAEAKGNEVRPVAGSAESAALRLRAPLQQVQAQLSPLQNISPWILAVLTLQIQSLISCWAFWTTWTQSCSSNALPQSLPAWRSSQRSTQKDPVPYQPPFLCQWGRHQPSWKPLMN
Summary of the method: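 Human hepatoma HepG2, cis-element reporter system, 24 h treatment; mRNA quantified by RT-PCR/CE fluorescence; fit relative to DMSO.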

[12] = molecular target: Transcriptional activator Myb (Homo sapiens) (UniProt P10242); assay: ATG_Myb_CIS: Attagene CIS-FACTORIAL HepG2 Assay for human Myeloblastosis (Myb) Proto-Oncogene Transcription Factor (AID 2282986); conditions: HepG2 Attagene CIS-FACTORIAL Myb reporter transcription; actives raise or lower the signal
Sequence of Transcriptional activator Myb (Homo sapiens) (P10242 whole entry, looked up): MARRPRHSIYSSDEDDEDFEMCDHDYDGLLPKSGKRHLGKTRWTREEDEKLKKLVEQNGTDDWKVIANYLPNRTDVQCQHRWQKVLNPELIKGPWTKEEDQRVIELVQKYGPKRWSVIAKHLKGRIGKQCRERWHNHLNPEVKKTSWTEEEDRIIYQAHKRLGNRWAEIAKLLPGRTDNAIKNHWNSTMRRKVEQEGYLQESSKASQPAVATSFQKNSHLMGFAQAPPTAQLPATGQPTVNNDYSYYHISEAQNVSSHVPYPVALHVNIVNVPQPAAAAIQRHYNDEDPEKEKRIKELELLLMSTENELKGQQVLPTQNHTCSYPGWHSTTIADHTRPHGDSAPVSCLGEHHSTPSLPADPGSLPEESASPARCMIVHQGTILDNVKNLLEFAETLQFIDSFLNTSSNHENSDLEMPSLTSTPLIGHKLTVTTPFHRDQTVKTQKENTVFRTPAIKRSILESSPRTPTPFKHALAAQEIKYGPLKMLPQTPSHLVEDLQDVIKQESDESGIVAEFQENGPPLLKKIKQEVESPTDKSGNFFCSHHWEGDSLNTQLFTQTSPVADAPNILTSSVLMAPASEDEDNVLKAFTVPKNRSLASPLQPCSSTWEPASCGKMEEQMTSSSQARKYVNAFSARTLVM
Summary of the method: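 Endogenous transcription factor activity at a Myb-responsive cis element is reported in human liver HepG2 cells after 24 h chemical treatment. Reporter mRNA is detected by RT-PCR and capillary electrophoresis fluorescence, with DMSO as baseline.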

[13] = molecular target: Nuclear respiratory factor 1 (Homo sapiens) (UniProt Q16656); assay: ATG_NRF1_CIS: Attagene CIS-FACTORIAL HepG2 Assay for human Nuclear Respiratory Factor 1 (NRF1) Orphan Gene (AID 2282987); conditions: HepG2 NRF1 cis-element reporter, Attagene multiplex; actives raise or lower the signal
Summary of the method: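 Human hepatoma HepG2 cells carrying transfected promoter-regulated reporter units were incubated with test chemicals for 24 h. Reporter transcripts were measured by RT-PCR plus capillary electrophoresis, and endpoints derived by bidirectional fitting with DMSO as baseline.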

[14] = molecular target: Myc proto-oncogene protein (Homo sapiens) (UniProt P01106); assay: ATG_Myc_CIS: Attagene CIS-FACTORIAL HepG2 Assay for human Myelocytomatosis (Myc) Proto-Oncogene Transcription Factor (AID 2282990); conditions: HepG2, Attagene cis-reporter transcription factor activity; actives raise or lower the signal
Sequence of Myc proto-oncogene protein (Homo sapiens) (P01106 whole entry, looked up): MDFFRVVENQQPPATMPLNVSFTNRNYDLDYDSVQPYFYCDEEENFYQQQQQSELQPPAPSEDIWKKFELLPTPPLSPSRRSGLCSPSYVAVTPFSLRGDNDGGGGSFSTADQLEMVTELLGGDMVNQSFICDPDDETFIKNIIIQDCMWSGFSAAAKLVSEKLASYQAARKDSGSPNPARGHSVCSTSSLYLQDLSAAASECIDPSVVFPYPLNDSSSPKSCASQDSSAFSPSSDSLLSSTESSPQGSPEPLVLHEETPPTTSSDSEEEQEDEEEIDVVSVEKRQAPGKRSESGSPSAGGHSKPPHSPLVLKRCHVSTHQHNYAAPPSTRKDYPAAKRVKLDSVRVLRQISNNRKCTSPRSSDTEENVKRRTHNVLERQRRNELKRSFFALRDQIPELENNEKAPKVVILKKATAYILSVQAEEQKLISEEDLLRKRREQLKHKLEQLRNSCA
Summary of the method: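 Transiently transfected HepG2 cells bearing cis-promoter reporter units for endogenous transcription factors; 24 h exposure. Reporter mRNA measured by RT-PCR, 6-FAM primer extension, HpaI cut and capillary electrophoresis; bidirectional fit relative to DMSO.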

[15] = ATG_NRF2_ARE_CIS: Attagene CIS-FACTORIAL HepG2 Assay for human Nuclear Factor Erythroid 2 Related Factor 2 (NFR2) response to Antioxidant Response Elements (ARE) (AID 2282992); conditions: HepG2 Attagene ARE/NRF2 reporter, transcription factor activity; actives raise or lower the signal
Summary of the method: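 Fluorescence intensity of reporter-specific cDNA fragments, separated by capillary electrophoresis, reflects mRNA induction in transfected HepG2 cells at 24 h. Activity is fitted bidirectionally, DMSO serving as baseline.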

[16] = ATG_Oct_MLP_CIS: Attagene CIS-FACTORIAL HepG2 Assay for human Octamer-Binding Transcription Factor (Oct) (AID 2282993); conditions: HepG2 Attagene cis-factorial Oct reporter, mRNA; actives raise or lower the signal
Summary of the method: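 Cells of the HepG2 line express promoter-controlled reporter sequences whose mRNA levels, after 24 h treatment, are measured by RT-PCR and capillary electrophoresis. Increases and decreases are scored relative to DMSO.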

[17] = molecular target: Cellular tumor antigen p53 (Homo sapiens) (UniProt P04637); assay: ATG_p53_CIS: Attagene CIS-FACTORIAL HepG2 Assay for human p53 Transcription Factor (AID 2282994); conditions: HepG2 p53 cis-element reporter, Attagene mRNA; actives raise or lower the signal
Sequence of Cellular tumor antigen p53 (Homo sapiens) (P04637 whole entry, looked up): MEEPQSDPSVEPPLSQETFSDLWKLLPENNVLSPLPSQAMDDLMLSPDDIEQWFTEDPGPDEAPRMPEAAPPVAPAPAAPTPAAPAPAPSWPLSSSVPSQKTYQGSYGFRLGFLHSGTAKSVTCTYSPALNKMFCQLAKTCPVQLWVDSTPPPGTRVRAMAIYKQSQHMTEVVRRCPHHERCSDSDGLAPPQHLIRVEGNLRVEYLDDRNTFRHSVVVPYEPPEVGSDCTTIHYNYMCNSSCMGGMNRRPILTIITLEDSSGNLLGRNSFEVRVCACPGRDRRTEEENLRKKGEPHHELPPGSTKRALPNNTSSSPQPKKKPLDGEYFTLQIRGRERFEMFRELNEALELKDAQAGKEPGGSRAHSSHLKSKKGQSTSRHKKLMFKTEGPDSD
Summary of the method: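 Transiently transfected HepG2 (multiple cis reporter transcription units); exposure 24 h; reporter RNA via RT-PCR, 6-FAM extension, 2 h HpaI digest at 37 C, CE detection; DMSO baseline.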

[18] = molecular target: Nuclear receptor subfamily 1 group I member 2 (Homo sapiens) (UniProt O75469); assay: ATG_PXR_TRANS: Attagene TRANS-FACTORIAL HepG2 Assay for human Pregnane X Receptor (PXR) (AID 2283008; active = hit-call score of the fitted dose curve at least 0.9, where 1 is the maximum)
Sequence of Nuclear receptor subfamily 1 group I member 2 (Homo sapiens) (O75469 whole entry, looked up, the tested form may be a part): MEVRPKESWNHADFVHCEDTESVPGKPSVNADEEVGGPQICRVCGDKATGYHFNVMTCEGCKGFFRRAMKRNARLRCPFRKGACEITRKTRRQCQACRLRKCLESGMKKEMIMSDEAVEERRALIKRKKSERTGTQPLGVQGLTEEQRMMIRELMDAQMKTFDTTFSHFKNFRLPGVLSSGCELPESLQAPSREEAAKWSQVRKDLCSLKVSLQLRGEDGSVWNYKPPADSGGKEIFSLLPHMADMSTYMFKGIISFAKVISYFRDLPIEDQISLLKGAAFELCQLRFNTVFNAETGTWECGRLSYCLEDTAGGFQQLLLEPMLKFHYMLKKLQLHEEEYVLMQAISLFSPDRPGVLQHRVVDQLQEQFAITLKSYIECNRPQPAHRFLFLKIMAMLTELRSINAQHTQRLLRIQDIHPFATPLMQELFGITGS
Summary of the method: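 Transient HepG2 transfectants carrying multiplexed reporter transcription units; PXR activity read through a Gal4 chimera. 24 h exposure. RT-PCR/CE fluorescence; upward curve fit referenced to DMSO.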

[19] = ATG_XTT_Cytotoxicity: Cytotoxicity Assessment in the Attagene TRANS-FACTORIAL HepG2 Assay (AID 2283584; active = hit-call score of the fitted dose curve at least 0.9, where 1 is the maximum)
Summary of the method: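 Viability endpoint from XTT after 24 h chemical exposure of reporter-transfected human HepG2 liver cells; signal loss fitted relative to DMSO negative control.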

[20] = ATG_AP_1_CIS: Attagene CIS-FACTORIAL HepG2 Assay for human Activator Protein 1 (AP-1) (AID 2282931); conditions: HepG2 Attagene cis-factorial AP-1 reporter mRNA; actives raise or lower the signal
Summary of the method: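 Fluorescence of labelled PCR fragments separated by capillary electrophoresis gives reporter mRNA levels. HepG2 with transfected cis-regulated reporter units, 24 h exposure; DMSO serves as baseline for bidirectional curve fits.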

Measured: AC50

OCCN(CCO)c1cccc(Cl)c1
active: [15] 175 µM
not listed: [20]
inactive: all other assays above

CC1=C(CC=O)C(C)(C)CCC1
active: [15] 30.2 µM | [18] 1.38 µM
not listed: [16] | [19] | [20]
inactive: all other assays above

COC(=O)CCSCCC(=O)OC
not listed: [10] | [17]
inactive: all other assays above

Cc1cccnc1
active: [20] 58 µM | [4] 100 µM | [12] 164 µM
not listed: [16] | [17] | [19]
inactive: all other assays above

CCCOCCC
not listed: [5]
inactive: all other assays above

O=C(c1ccccc1)c1ccccc1O
active: [1] 162 µM | [6] 154 µM | [7] 129 µM | [14] 135 µM | [18] 34.4 µM
not listed: [17]
inactive: all other assays above

Cc1ccccc1S(N)(=O)=O
active: [10] 26.5 µM
inactive: all other assays above

Cc1cc(-n2nc3ccc(Cl)cc3n2)c(O)c(C(C)(C)C)c1
inactive: all assays above
